PubChem BioAssay AID709 (SRMLSC, 2007)
Screen size: about 65,000 compounds; about 3,600 (5.5%) were called active.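 The calls were made as follows: active = at 10 µM, mean starting fluorescence two-fold or more over control wells; inactive = the rest.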 The full list was thinned out, with actives kept by preference.

Assay: intrinsic fluorescence of library compounds, ex339/em460 – biochemical, MLSMR library, data from DPM-DC assay, artefact control, profiling panel (AID 709);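 also: signal is the first read of a kinetic run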
Details: compound autofluorescence, ex339/em460 nm, NADH buffer; at 10 µM; stronger effect = higher value; 1 = no-compound wells, NADH background

Structure (SMILES)	fluorescence fold increase
CCOC(=O)c1c(C(C#N)C#N)cc(C)nc1C	0.98 (inactive)
Cc1cccn2c(=O)c3cc(C#N)c(=NC(=O)c4cccnc4)n(CC4CCCO4)c3nc12 (stereo not given)	2.38 (active)
COc1ccc(S(=O)(=O)N(CCCN2CCCC2=O)Cc2cc3c(C)ccc(C)c3[nH]c2=O)cc1	1.97 (inactive)
Cc1cccc(N(CC(O)CN(C)C)S(=O)(=O)c2ccccc2)c1 (stereo not given)	1.08 (inactive)
O=c1[nH]c(=O)n(Cc2ccco2)c2c1C(C(F)(F)F)(C(F)(F)F)N=C(c1ccco1)N2	1.16 (inactive)
O=C1CCCN1CCCNc1ncnc2c1[nH]c1ccccc12	2.27 (active)
Cc1cccc(N2CCN(Cc3c(C)n(C)n(-c4ccccc4)c3=O)CC2)c1C	1.01 (inactive)
O=C(CCOc1ccccc1)NCc1ccccc1	1 (inactive)
CCCn1c(O)c(CN2CCCC(C)C2)c(C)c(C#N)c1=O (stereo not given)	1.26 (inactive)
CN(C(=O)c1ccccn1)c1nnc(-c2ccccn2)s1	3.72 (active)
Cc1cc(C)c2c(n1)nn1c(N3CCOCC3)cc(C)nc21	2.97 (active)
Cc1occc1C(=O)Nc1nnc(C2CCCCC2)s1	1.04 (inactive)
Cc1ccc2cc3cc(C(=O)N4CCCCCC4)oc3nc2c1	3.22 (active)
O=C(NC1CCCCC1)c1ccc2c(=O)n(CC3CCCO3)c(=O)[nH]c2c1 (stereo not given)	2.11 (active)
COc1ccc(C2CC(c3ccc(C)cc3)Nc3nc(N)nn32)cc1 (stereo not given)	1.09 (inactive)
c1ccc(-n2ncc3c(N4CCCC4)ncnc32)cc1	1.04 (inactive)
CCN(CC)S(=O)(=O)c1cccc(C(=O)Nc2cc(C)nn2-c2nc(C)cc(C)n2)c1	1.03 (inactive)
CC(C)C(NC(=O)c1cccc(S(=O)(=O)N2CCOCC2)c1)C(=O)NCCc1ccccn1 (stereo not given)	1.06 (inactive)
CN(c1ccccc1)c1ccc(/C=c2\s/c(=C(/C#N)C(=O)C(C)(C)C)n(Cc3ccco3)c2=O)cc1	0.95 (inactive)
Cc1ccc(C(C(=O)NCc2ccco2)N(CC2CCCO2)C(=O)Cn2nnc3ccccc32)cc1 (stereo not given)	0.88 (inactive)
CCSc1nc(C)nc2c1oc1ccccc12	1.02 (inactive)
CCOCC(=O)Nc1sc2c(c1C(=O)OCC)CCCC2	1.11 (inactive)

Structure (SMILES)	fluorescence fold increase
CC1CCc2c(sc(NC(=O)c3ccc(Cn4cc(Br)cn4)o3)c2C(N)=O)C1 (stereo not given)	3.78 (active)
CCCNc1ncnc2sc(C)c(C)c12	1.15 (inactive)
COc1cccc(-c2nc3cc(C)ccc3o2)c1	1.2 (inactive)
Cn1c(Cc2csc(N)n2)nnc1SC/C=C/c1ccccc1	1.1 (inactive)
COc1cc(OC)cc(C(=O)Nc2ccc(-c3nc4ccccc4o3)c(O)c2)c1	2.11 (active)
COc1ccc2[nH]c3ccc(OC)cc3c2c1	1.46 (inactive)
Cc1ccc(C2c3c(oc4ccc(C)cc4c3=O)C(=O)N2CCCN2CCOCC2)cc1 (stereo not given)	1.09 (inactive)
Cc1nc2ccccc2c(=O)n1CCCn1ccnc1	1.18 (inactive)
CCc1cc(=O)oc2cc(C)cc(OC(C)C(=O)O)c12 (stereo not given)	3.78 (active)
CC1=Nn2c(nnc2-c2ccccc2)SC1	1 (inactive)
CC(C)(C)n1nnc(CCc2nnn(C(C)(C)C)n2)n1	1.09 (inactive)
Cc1ccc(C(=O)Nc2nnc(-c3ccncc3)s2)o1	2.14 (active)
N/C(=N\c1nc2ccccc2o1)NC(=O)C(Cc1ccccc1)N1C(=O)c2ccccc2C1=O (stereo not given)	1.09 (inactive)
CCOC(=O)c1cnc2sccn2c1=O	3.33 (active)
Nc1ncc(-c2cc3ccccc3oc2=O)s1	1.43 (inactive)
Cc1cn(C2C=CC(CO)O2)c(=O)[nH]c1=O (stereo not given)	1.07 (inactive)
O=C(Nc1ccc2c(c1)nc1n2CCCCC1)c1cc(S(=O)(=O)N2CCOCC2)ccc1Cl	1.09 (inactive)
Cc1ccc(S(=O)(=O)NC(C)C(=O)Nc2ccccc2C(=O)N2CCCC2)cc1 (stereo not given)	1.1 (inactive)
OC1CN=C2Sc3ccccc3N2C1 (stereo not given)	1.06 (inactive)
O=C(NCc1ccccn1)c1ccc2nc(-c3ccco3)c(-c3ccco3)nc2c1	1.72 (inactive)
COc1ccc(-c2noc(-c3cccc(OC)c3OC)n2)cc1OC	1.12 (inactive)
CC(Nc1nc(N2CCCC2)nc2ccccc12)c1ccccc1 (stereo not given)	2.43 (active)

Structure (SMILES)	fluorescence fold increase
CCc1ccc2oc(=O)cc(CN3CCCCC3C)c2c1 (stereo not given)	1.11 (inactive)
COc1cc(C2C(C(=O)c3ccc(C)o3)=C(O)C(=O)N2Cc2cccnc2)ccc1O (stereo not given)	1.02 (inactive)
COc1ccc(Nc2oc(-c3ccccc3Cl)nc2C#N)cc1	2.11 (active)
CCc1ccc(CCC(=O)Nc2ccc(S(N)(=O)=O)cc2)o1	1.08 (inactive)
CC(=O)Nn1cc2c(=O)n(C)c(=O)n(C)c2c1	1.03 (inactive)
CCOC(=O)c1c(C)n(C)c2ccc(OC)c(NC(=O)CN3CCC4(CC3)OCCO4)c12	1.04 (inactive)
COC(=O)c1cnn2c(C(F)(F)F)cc(-c3ccco3)nc12	2.46 (active)
CC(=O)O[C@]1(C(C)=O)CC[C@H]2[C@@H]3C=C(C)C4=CC(=O)CC[C@]4(C)[C@H]3CC[C@@]21C	1 (inactive)
CSCCC(NC(N)=O)C(=O)N(C)CC(=O)Nc1ccc(C)cc1 (stereo not given)	0.91 (inactive)
CCC(=O)Nc1nc(OC)cc(OC)n1	1.16 (inactive)
C=CCNC(=O)CSc1nc2sc(C)c(C)c2c(=O)[nH]1	1 (inactive)
CCOC(=O)N1CCC(NC(=O)CN2C(=O)COc3ccc(C(C)(C)C)cc32)CC1	1.02 (inactive)
Cc1nc(SC(C)C)[nH]c(=O)c1Cc1ccccc1	1.11 (inactive)
CCOC(=O)CSC1=C(C#N)C(c2sccc2C)CC(=O)N1 (stereo not given)	1.13 (inactive)
COc1cc(NS(=O)(=O)c2ccccc2)ccc1-n1nc(C)cc1C	1.12 (inactive)
C/C(=C\c1ccco1)C1Nc2cccc3cccc(c23)N1	1.19 (inactive)
C=CCn1c(C)cc(C(=O)CN2C(=O)c3ccccc3C2=O)c1C	1.04 (inactive)
Cc1cc(C(=O)O)c(S(C)(=O)=O)s1	1.04 (inactive)
Cc1ccccc1NC(=O)NCc1ccco1	1.12 (inactive)
Cc1ccc(C(=O)OCC(=O)NCc2ccc3c(c2)OCO3)s1	0.99 (inactive)
COc1ccc(N2CCN(C(=O)CSc3nc4cc(OC)c(OC)cc4cc3C#N)CC2)cc1	1.03 (inactive)
